Test [1] in a line: antimalarial activity against Dd2 strain (AID 2302;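 active means growth inhibition above 50% at the single 2 µM test dose, taken to imply half-maximal potency below 2 µM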;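 further: 0% = DMSO untreated growth and 100% = chloroquine plus artemisinin killed control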). As to conditions: P. falciparum Dd2 in RBCs, LDH growth readout, 72 h; at 2 µM; hits give high values.
Test [2] in a line: HepG2 cytotoxicity, primary screen, cytotoxicity control for P. falciparum antimalarial project, cell-based, ATP luminescence (AID 2303;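 active means inhibition above 50%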;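 further: 0% = DMSO wells and 100% = digitonin-killed cells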). The following applies: HepG2 viability, 24-48 h, at 10 µM, hits give high values.
Test [3] has as its target L-lactate dehydrogenase (Plasmodium falciparum (isolate CDC / Honduras)) (UniProt Q27743). In words: PfLDH activity inhibition – cell lysate, 3D7 strain, counter-screen for P. falciparum growth inhibition project (AID 2304).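 Further: 0% = vehicle and 100% = reference inhibitor.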 As to conditions: P. falciparum 3D7 crude extract, LDH APAD/NBT absorbance; at 2 µM; hits give high values. Background: A counterscreen serves to expose hits that act by an unwanted route or on another target.

Test [4] in a line: inhibition of 3D7 malaria parasite growth – strain 3D7 (AID 2306).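 Further: 0% = DMSO wells and 100% = chloroquine plus artemisinin control wells.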 As to conditions: P. falciparum 3D7 erythrocytic growth, LDH absorbance, 72 h; at 2 µM; hits give high values.
Test [5] concerns the target Calcium-dependent protein kinase 1 (Plasmodium falciparum (isolate 3D7)) (UniProt P62344). Kind of test: PfCDPK1 kinase inhibitors, biochemical, TCAMS library (AID 1159585; cut-off not given, nearly all actives have IC50 up to about 0.98 µM;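 further: inhibitors leave more ATP so luminescence rises with inhibition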). As to conditions: recombinant PfCDPK1, Kinase-Glo ATP depletion luminescence.
Test [6] addresses Plasmodium falciparum protein kinase 6 (PK6, PF3D7_1337100) (UniProt Q8IDW1). In words: PfPK6 kinase inhibitors, biochemical, TCAMS library (AID 1159586). As to conditions: recombinant PfPK6, Kinase-Glo ATP depletion luminescence. For orientation: Kinase-Glo measures the ATP left after a reaction by luminescence.
Test [7] deals with Protein kinase 7 (PK7), Plasmodium falciparum 3D7 (PF3D7_0213400) (UniProt Q7YTF7). In words: inhibition of Plasmodium PK7 catalytic activity – biochemical, TCAMS antimalarial set, Kinase-Glo luminescence (AID 1159587). The following applies: recombinant PfPK7, Kinase-Glo ATP depletion luminescence.
Protein kinase 7 (PK7), Plasmodium falciparum 3D7 (PF3D7_0213400), sequence (Q7YTF7 1-343): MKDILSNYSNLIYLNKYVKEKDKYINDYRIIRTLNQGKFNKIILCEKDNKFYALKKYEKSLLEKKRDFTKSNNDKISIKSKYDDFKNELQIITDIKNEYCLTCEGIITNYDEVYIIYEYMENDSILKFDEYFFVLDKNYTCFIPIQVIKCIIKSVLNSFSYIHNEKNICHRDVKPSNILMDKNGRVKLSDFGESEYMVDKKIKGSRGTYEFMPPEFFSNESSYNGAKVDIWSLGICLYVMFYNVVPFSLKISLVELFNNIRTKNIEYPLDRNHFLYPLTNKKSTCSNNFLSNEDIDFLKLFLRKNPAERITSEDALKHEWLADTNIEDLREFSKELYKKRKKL
The target in test [8] is Calcium-dependent protein kinase 4 (Plasmodium falciparum (isolate 3D7)) (UniProt Q8IBS5). In words: PfCDPK4 kinase inhibitors, biochemical, TCAMS library (AID 1159588; cut-off not given, nearly all actives have IC50 up to about 0.91 µM). As to conditions: recombinant PfCDPK4, Kinase-Glo ATP depletion luminescence.
Calcium-dependent protein kinase 4 (Plasmodium falciparum (isolate 3D7)), sequence (Q8IBS5 whole entry, looked up): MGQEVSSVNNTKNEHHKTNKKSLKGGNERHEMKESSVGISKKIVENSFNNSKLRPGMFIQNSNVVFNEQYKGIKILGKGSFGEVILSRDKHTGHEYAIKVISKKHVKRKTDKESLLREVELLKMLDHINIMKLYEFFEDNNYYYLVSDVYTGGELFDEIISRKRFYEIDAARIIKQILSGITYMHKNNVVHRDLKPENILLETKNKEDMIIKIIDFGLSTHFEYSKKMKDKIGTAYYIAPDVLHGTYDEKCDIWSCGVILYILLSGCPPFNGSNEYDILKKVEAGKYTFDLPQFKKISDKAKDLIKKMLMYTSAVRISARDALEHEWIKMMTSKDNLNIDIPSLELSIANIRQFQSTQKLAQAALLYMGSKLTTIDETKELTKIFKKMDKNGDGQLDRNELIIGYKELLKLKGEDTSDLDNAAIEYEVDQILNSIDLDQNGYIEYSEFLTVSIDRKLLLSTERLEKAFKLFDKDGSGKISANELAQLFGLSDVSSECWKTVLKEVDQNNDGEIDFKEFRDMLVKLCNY

Unmarked numbers belong to inactive results. For some of these results: Measured potencies and affinities stand elsewhere. Activity calls are given as the source filed them. Unless noted, how the calls were made is not given here.

In general, inhibition refers to the drop in the measured response relative to a control, in per cent.

L-lactate dehydrogenase (Plasmodium falciparum (isolate CDC / Honduras)), sequence (Q27743 whole entry, looked up): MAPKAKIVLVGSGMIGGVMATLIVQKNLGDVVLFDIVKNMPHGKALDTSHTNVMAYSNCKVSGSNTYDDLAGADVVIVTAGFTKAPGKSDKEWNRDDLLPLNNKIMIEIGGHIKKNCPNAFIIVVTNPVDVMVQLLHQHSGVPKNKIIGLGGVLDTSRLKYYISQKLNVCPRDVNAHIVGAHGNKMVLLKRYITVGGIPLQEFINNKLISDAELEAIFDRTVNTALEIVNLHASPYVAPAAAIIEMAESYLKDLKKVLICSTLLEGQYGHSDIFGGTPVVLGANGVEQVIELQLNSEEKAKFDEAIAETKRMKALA
Calcium-dependent protein kinase 1 (Plasmodium falciparum (isolate 3D7)), sequence (P62344 whole entry, looked up): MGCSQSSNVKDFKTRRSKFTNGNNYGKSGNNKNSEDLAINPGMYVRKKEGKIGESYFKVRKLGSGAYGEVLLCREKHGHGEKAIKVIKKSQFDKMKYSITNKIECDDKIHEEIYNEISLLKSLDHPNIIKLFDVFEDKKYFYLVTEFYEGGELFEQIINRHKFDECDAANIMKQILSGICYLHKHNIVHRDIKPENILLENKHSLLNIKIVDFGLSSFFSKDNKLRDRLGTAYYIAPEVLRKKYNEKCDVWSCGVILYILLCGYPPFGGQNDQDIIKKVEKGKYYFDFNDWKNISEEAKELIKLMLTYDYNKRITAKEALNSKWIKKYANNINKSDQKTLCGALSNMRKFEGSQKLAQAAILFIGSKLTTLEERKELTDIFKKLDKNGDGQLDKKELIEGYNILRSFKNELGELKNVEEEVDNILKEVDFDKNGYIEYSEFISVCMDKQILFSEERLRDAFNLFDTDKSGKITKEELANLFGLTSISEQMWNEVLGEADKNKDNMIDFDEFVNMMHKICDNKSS
Plasmodium falciparum protein kinase 6 (PK6, PF3D7_1337100), sequence (Q8IDW1 1-305): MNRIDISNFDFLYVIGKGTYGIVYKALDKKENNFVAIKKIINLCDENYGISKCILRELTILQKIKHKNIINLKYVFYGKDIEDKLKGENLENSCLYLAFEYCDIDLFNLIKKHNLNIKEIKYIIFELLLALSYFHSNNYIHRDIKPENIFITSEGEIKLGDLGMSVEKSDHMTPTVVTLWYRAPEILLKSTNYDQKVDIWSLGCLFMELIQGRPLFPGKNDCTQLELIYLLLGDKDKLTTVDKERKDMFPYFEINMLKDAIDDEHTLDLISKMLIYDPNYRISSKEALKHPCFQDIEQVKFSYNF

In the case of `CCc1ccc(C2CCN(CCCCNC(=O)c3ccc(-c4ccc(C#N)cc4)cc3)CC2)c(OCCO)c1`, the figures for the growth inhibition in test [1] and in test [4] were 61% (active) and 94% (active), respectively. Also, the inhibition is 24% in test [2] and -4% in test [3]. For the same compound, the outcome in test [5], in test [6], in test [7] and in test [8] was inactive.
On to `COc1cccc(NC(=O)Cn2c(C)c(C(=O)C(F)(F)F)c3ccccc32)c1`, for which the growth inhibition in test [1] is 94% (active); in test [4], 97% (active). In addition, the inhibition was 2% in test [2] and -5% in test [3]. For the same compound, the result in test [5], in test [6], in test [7] and in test [8] was inactive.
With `Fc1cccc(COc2ccc(Nc3ncnc4cc(/C=C/[C@@H]5CCCN5)sc34)cc2Cl)c1`, the figures for the growth inhibition in test [1] and in test [4] were 56% (active) and 100% (active), respectively. Moreover, the values for the inhibition in test [2] and in test [3] were 17% and -7%, respectively. For the same compound, the result in test [5], in test [6], in test [7] and in test [8] was inactive.
For the compound `c1ccc(COc2ccc(Nc3ncnc4cnc(-c5ccc(CN6CCCCC6)o5)cc34)cc2)cc1`, the growth inhibition in test [1] was 13%; in test [4] it was 90% (active). In addition, the inhibition is -14% in test [2] and -5% in test [3]. Further, the result in test [5], in test [6], in test [7] and in test [8] was inactive.
As for `O=C(/C=C/c1ccc(Cl)c(Cl)c1)NCCCCCCN1CCCN(C(=O)Nc2cccc(C(F)(F)F)c2)CC1`, the growth inhibition in test [1] is 0%; in test [4], 95% (active). Further, the results for the inhibition in test [2] and in test [3] were 25% and -3%, respectively. Also, the outcome in test [5], in test [6], in test [7] and in test [8] was inactive.
`Nc1nc(N)c2c(ccc3c2ccn3CCCC2CCCNC2)n1` (stereo unspecified): the growth inhibition in test [1] is 55% (active); in test [4] it was 98% (active). Further, the inhibition in test [2] is 67% (active); in test [3], -4%. Besides, the outcome in test [5], in test [6], in test [7] and in test [8] was inactive.
In the case of `Cc1sc(C)c(CNCCCNc2cc(=O)c3ccccc3[nH]2)c1Br`, the growth inhibition in test [1] is 15%; in test [4] it was 93% (active). Moreover, the values for the inhibition in test [2] and in test [3] were -4% and -2%, respectively. Further, the outcome in test [5], in test [6], in test [7] and in test [8] was inactive.
On to `CC(C)C[C@H](NC(=O)c1ccc(OCCN2CCOCC2)cc1)C(=O)N[C@H](/C=N/N1CC(=O)NC1=O)CCc1ccccc1`, for which the growth inhibition is 67% (active) in test [1] and 88% (active) in test [4]. For the same compound, the inhibition was 10% in test [2] and 0% in test [3]. The outcome in test [5], in test [6], in test [7] and in test [8] was inactive.
Consider `O=[N+]([O-])c1ccc(C=NNc2nc(Nc3ccccc3)nc(Nc3ccccc3)n2)o1`, for which the growth inhibition in test [1] is 61% (active); in test [4], 94% (active). Moreover, the inhibition in test [2] was 5%; in test [3] it was -4%. Further, the outcome in test [5], in test [6], in test [7] and in test [8] was inactive.
`Cc1ccc(NC(=O)c2ccc3ncccc3c2)cc1OC1CCN(Cc2ccsc2)C1` (stereo unspecified): the growth inhibition was 49% in test [1] and 88% (active) in test [4]. The inhibition is 5% in test [2] and -3% in test [3]. For the same compound, the outcome in test [5], in test [6], in test [7] and in test [8] was inactive.
`CCCCCCCCCN(CCC)C(=O)[C@@H]1OC(C(=O)OC(c2ccccc2)c2ccccc2)=C[C@H](NC(=O)OC(C)(C)C)[C@H]1NC(C)=O`: the growth inhibition in test [1] is 49%; in test [4], 91% (active). The inhibition in test [2] is 0%; in test [3] it was -1%. The outcome in test [5], in test [6], in test [7] and in test [8] was inactive.
With `CC(C)Nc1cc(C(=O)N[C@@H](Cc2ccccc2)[C@H](O)CNC2CCOCC2)c(F)c(N2CCCCS2(=O)=O)c1`, the growth inhibition in test [1] and in test [4] was 98% (active) in each case. The inhibition in test [2] is 2%; in test [3] it was -2%. In addition, the result in test [5], in test [6], in test [7] and in test [8] was inactive.
With `COc1ccc(O)c(-c2sc(N=C(N)N)nc2-c2ccccc2)c1`, the growth inhibition is 96% (active) in test [1] and 101% (active) in test [4]. Besides, the inhibition was 2% in test [2] and -2% in test [3]. The outcome in test [5], in test [6], in test [7] and in test [8] was inactive.
Consider `Cc1cc(OCCCN2CCN(CCN3CCOCC3)CC2)ccc1NC(=O)COc1ccc(Cl)cc1C(=O)c1cc(Cl)cc(C#N)c1`, for which the values for the growth inhibition in test [1] and in test [4] were 78% (active) and 99% (active), respectively. Further, the inhibition in test [2] is 30%; in test [3] it was -3%. The result in test [5], in test [6], in test [7] and in test [8] was inactive.
Regarding `COc1c(C2CCN(CCCCNC(=O)c3cc(-c4ccc(C#N)cc4)n[nH]3)CC2)ccc2c1CCCC2`, the results for the growth inhibition in test [1] and in test [4] were 15% and 86% (active), respectively. The inhibition in test [2] is 36%; in test [3] it was -6%. Further, the result in test [5], in test [6], in test [7] and in test [8] was inactive.
For the compound `Cc1cc(N(C)C)nc(Nc2ccc(NC(=O)c3c(F)cccc3Cl)cc2)n1`, the growth inhibition in test [1] is 36%; in test [4] it was 90% (active). Besides, the inhibition is 15% in test [2] and 4% in test [3]. In addition, the outcome in test [5], in test [6], in test [7] and in test [8] was inactive.
Turning to `c1cc(-c2ccc(CN3CCCC3)cc2)cc(-c2nc3ccccc3[nH]2)c1`, the growth inhibition in test [1] was 52% (active); in test [4] it was 100% (active). Further, the figures for the inhibition in test [2] and in test [3] were 25% and 0%, respectively. Besides, the result in test [5], in test [6], in test [7] and in test [8] was inactive.

The values are drawn from PubChem BioAssay.
